Measurements reported in article PMC11006913.
Substitutions are numbered along the chain they refer to.

How the values were obtained:
Experiment in all cases: PBM; 200 nM protein, PBS
Settings in all cases: dsDNA, one strand shown
PAX4 [1] = molecular target: T1, PAX4 (Homo sapiens, UniProt O43316 9-242, R200K)
T1 sequence: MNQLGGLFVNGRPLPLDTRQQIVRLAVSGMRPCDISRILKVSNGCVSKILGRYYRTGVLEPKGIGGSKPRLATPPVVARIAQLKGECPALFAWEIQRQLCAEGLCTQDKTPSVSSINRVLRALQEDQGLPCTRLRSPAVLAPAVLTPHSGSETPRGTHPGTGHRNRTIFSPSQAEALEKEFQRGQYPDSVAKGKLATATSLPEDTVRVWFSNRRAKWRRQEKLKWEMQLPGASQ

PAX4 [2] = molecular target: T2, PAX4 (Homo sapiens, UniProt O43316 9-242)
T2 sequence: T1 sequence with K192R

PAX4 [3] = molecular target: T3, PAX4 (Homo sapiens, UniProt O43316 9-242, R200Q)
T3 sequence: T1 sequence with K192Q

PAX4 [4] = molecular target: T4, PAX4 (Homo sapiens, UniProt O43316 9-242, F177V)
T4 sequence: T1 sequence with F169V, K192R

PAX4 [5] = molecular target: T5, PAX4 (Homo sapiens, UniProt O43316 9-242, F177Y)
T5 sequence: T1 sequence with F169Y, K192R

PAX4 [6] = molecular target: T6, PAX4 (Homo sapiens, UniProt O43316 9-242, R227W)
T6 sequence: T1 sequence with K192R, R219W

VAX1 [7] = molecular target: VAX1 (Homo sapiens, UniProt Q5SQQ9 86-172)
Sequence of VAX1 (Homo sapiens, UniProt Q5SQQ9 86-172) (Q5SQQ9 86-172): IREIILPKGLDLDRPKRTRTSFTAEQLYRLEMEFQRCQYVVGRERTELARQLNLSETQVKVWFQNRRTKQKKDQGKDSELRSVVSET

VAX1 [8] = molecular target: VAX1 (Homo sapiens, UniProt Q5SQQ9 86-172, T142I)
Sequence of VAX1 (Homo sapiens, UniProt Q5SQQ9 86-172, T142I) (Q5SQQ9 86-172 T142I): as the sequence (Q5SQQ9 86-172) above, with T57I counted along it

VAX1 [9] = molecular target: VAX1 (Homo sapiens, UniProt Q5SQQ9 86-172, K157R)
Sequence of VAX1 (Homo sapiens, UniProt Q5SQQ9 86-172, K157R) (Q5SQQ9 86-172 K157R): as the sequence (Q5SQQ9 86-172) above, with K72R counted along it

PROP1 [10] = molecular target: PROP1 (Homo sapiens, UniProt O75360 56-141)
Sequence of PROP1 (Homo sapiens, UniProt O75360 56-141) (O75360 56-141): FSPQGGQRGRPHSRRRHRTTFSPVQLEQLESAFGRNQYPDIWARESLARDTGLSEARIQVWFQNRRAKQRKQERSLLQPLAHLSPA

PROP1 [11] = molecular target: PROP1 (Homo sapiens, UniProt O75360 56-141, R99H)
Sequence of PROP1 (Homo sapiens, UniProt O75360 56-141, R99H) (O75360 56-141 R99H): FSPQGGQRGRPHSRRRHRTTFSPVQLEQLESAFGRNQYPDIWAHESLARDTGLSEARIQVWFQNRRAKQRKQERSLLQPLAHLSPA

PROP1 [12] = molecular target: PROP1 (Homo sapiens, UniProt O75360 56-141, F88S)
Sequence of PROP1 (Homo sapiens, UniProt O75360 56-141, F88S) (O75360 56-141 F88S): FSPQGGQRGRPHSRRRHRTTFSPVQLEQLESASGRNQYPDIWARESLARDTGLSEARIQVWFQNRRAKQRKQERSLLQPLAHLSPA

| Sequence | binding signal (PAX4 [1]) | binding signal (PAX4 [2]) | binding signal (PAX4 [3]) | binding signal (PAX4 [4]) | binding signal (PAX4 [5]) | binding signal (PAX4 [6]) | binding signal (VAX1 [7]) | binding signal (VAX1 [8]) | binding signal (VAX1 [9]) | binding signal (PROP1 [10]) | binding signal (PROP1 [11]) | binding signal (PROP1 [12]) |
| --- | --- | --- | --- | --- | --- | --- | --- | --- | --- | --- | --- | --- |
| CGAATTAA | 12 upbm affinity estimate (log intensity, higher = more binding, comparable within an allelic series) | 12.6 upbm affinity estimate (log intensity, higher = more binding, comparable within an allelic series) | 11.9 upbm affinity estimate (log intensity, higher = more binding, comparable within an allelic series) | 10.6 upbm affinity estimate (log intensity, higher = more binding, comparable within an allelic series) | 11.2 upbm affinity estimate (log intensity, higher = more binding, comparable within an allelic series) | 11.1 upbm affinity estimate (log intensity, higher = more binding, comparable within an allelic series) | – | – | – | – | – | – |
| GAAGCTTC | 9.21 upbm affinity estimate (log intensity, higher = more binding, comparable within an allelic series) | 9.26 upbm affinity estimate (log intensity, higher = more binding, comparable within an allelic series) | 9.45 upbm affinity estimate (log intensity, higher = more binding, comparable within an allelic series) | 9.5 upbm affinity estimate (log intensity, higher = more binding, comparable within an allelic series) | 9.42 upbm affinity estimate (log intensity, higher = more binding, comparable within an allelic series) | 9.35 upbm affinity estimate (log intensity, higher = more binding, comparable within an allelic series) | 6.86 upbm affinity estimate (log intensity, higher = more binding, comparable within an allelic series) | 7.04 upbm affinity estimate (log intensity, higher = more binding, comparable within an allelic series) | 6.85 upbm affinity estimate (log intensity, higher = more binding, comparable within an allelic series) | – | – | – |
| CTCGCCTC | 9.23 upbm affinity estimate (log intensity, higher = more binding, comparable within an allelic series) | 9.21 upbm affinity estimate (log intensity, higher = more binding, comparable within an allelic series) | 9.24 upbm affinity estimate (log intensity, higher = more binding, comparable within an allelic series) | 9.31 upbm affinity estimate (log intensity, higher = more binding, comparable within an allelic series) | 9.3 upbm affinity estimate (log intensity, higher = more binding, comparable within an allelic series) | 9.28 upbm affinity estimate (log intensity, higher = more binding, comparable within an allelic series) | – | – | – | – | – | – |
| ACCGAGCC | 9.37 upbm affinity estimate (log intensity, higher = more binding, comparable within an allelic series) | 9.52 upbm affinity estimate (log intensity, higher = more binding, comparable within an allelic series) | 9.41 upbm affinity estimate (log intensity, higher = more binding, comparable within an allelic series) | 9.22 upbm affinity estimate (log intensity, higher = more binding, comparable within an allelic series) | 9.25 upbm affinity estimate (log intensity, higher = more binding, comparable within an allelic series) | 9.41 upbm affinity estimate (log intensity, higher = more binding, comparable within an allelic series) | – | – | – | 6.86 upbm affinity estimate (log intensity, higher = more binding, comparable within an allelic series) | 6.94 upbm affinity estimate (log intensity, higher = more binding, comparable within an allelic series) | 6.77 upbm affinity estimate (log intensity, higher = more binding, comparable within an allelic series) |
| CTGGGCCC | 9.08 upbm affinity estimate (log intensity, higher = more binding, comparable within an allelic series) | 8.93 upbm affinity estimate (log intensity, higher = more binding, comparable within an allelic series) | 9.11 upbm affinity estimate (log intensity, higher = more binding, comparable within an allelic series) | 8.97 upbm affinity estimate (log intensity, higher = more binding, comparable within an allelic series) | 9.09 upbm affinity estimate (log intensity, higher = more binding, comparable within an allelic series) | 9.02 upbm affinity estimate (log intensity, higher = more binding, comparable within an allelic series) | – | – | – | – | – | – |
| CCGCGAGC | 9.36 upbm affinity estimate (log intensity, higher = more binding, comparable within an allelic series) | 9.36 upbm affinity estimate (log intensity, higher = more binding, comparable within an allelic series) | 9.27 upbm affinity estimate (log intensity, higher = more binding, comparable within an allelic series) | 9.16 upbm affinity estimate (log intensity, higher = more binding, comparable within an allelic series) | 9.2 upbm affinity estimate (log intensity, higher = more binding, comparable within an allelic series) | 9.31 upbm affinity estimate (log intensity, higher = more binding, comparable within an allelic series) | – | – | – | – | – | – |
| ACTAATTC | 11.6 upbm affinity estimate (log intensity, higher = more binding, comparable within an allelic series) | 12.1 upbm affinity estimate (log intensity, higher = more binding, comparable within an allelic series) | 11.8 upbm affinity estimate (log intensity, higher = more binding, comparable within an allelic series) | 10.4 upbm affinity estimate (log intensity, higher = more binding, comparable within an allelic series) | 10.9 upbm affinity estimate (log intensity, higher = more binding, comparable within an allelic series) | 10.9 upbm affinity estimate (log intensity, higher = more binding, comparable within an allelic series) | – | – | – | – | – | – |
| GAATTAAC | 11.6 upbm affinity estimate (log intensity, higher = more binding, comparable within an allelic series) | 12.2 upbm affinity estimate (log intensity, higher = more binding, comparable within an allelic series) | 11.9 upbm affinity estimate (log intensity, higher = more binding, comparable within an allelic series) | 10.4 upbm affinity estimate (log intensity, higher = more binding, comparable within an allelic series) | 11 upbm affinity estimate (log intensity, higher = more binding, comparable within an allelic series) | 10.8 upbm affinity estimate (log intensity, higher = more binding, comparable within an allelic series) | – | – | – | – | – | – |
| GATATTAA | 11.2 upbm affinity estimate (log intensity, higher = more binding, comparable within an allelic series) | 11.5 upbm affinity estimate (log intensity, higher = more binding, comparable within an allelic series) | 11.2 upbm affinity estimate (log intensity, higher = more binding, comparable within an allelic series) | 10.3 upbm affinity estimate (log intensity, higher = more binding, comparable within an allelic series) | 10.5 upbm affinity estimate (log intensity, higher = more binding, comparable within an allelic series) | 10.6 upbm affinity estimate (log intensity, higher = more binding, comparable within an allelic series) | – | – | – | – | – | – |
| GCGAGGCC | 9.39 upbm affinity estimate (log intensity, higher = more binding, comparable within an allelic series) | 9.4 upbm affinity estimate (log intensity, higher = more binding, comparable within an allelic series) | 9.36 upbm affinity estimate (log intensity, higher = more binding, comparable within an allelic series) | 9.18 upbm affinity estimate (log intensity, higher = more binding, comparable within an allelic series) | 9.2 upbm affinity estimate (log intensity, higher = more binding, comparable within an allelic series) | 9.27 upbm affinity estimate (log intensity, higher = more binding, comparable within an allelic series) | – | – | – | – | – | – |
